Experimental findings from PubChem BioAssay (NCATS) are described below.

Each structure is given as a SMILES string. Inconclusive results are not listed. A call without a number means that no potency is given here. The source made the active and inactive calls. The call rests on the fitted dose curve; in most records, active means well fitted inhibition curve with a large enough effect; inconclusive means small, poorly fitted or top-dose-only effect; inactive means flat fitted curve, though single readings scatter.

The assay in a line: P-glycoprotein substrates identified in KB-8-5-11 adenocarcinoma cell line, qHTS therapeutic library screen (AID 1346987). Further: nearly all actives have a fitted effect of over 65% in size. The following applies: KB-8-5-11 (P-gp overexpressing) viability, CellTiter-Glo, 72 h; series mostly up to 44.5 µM. The procedure, abridged:
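KB-8-5-11: colchicine-selected sub-line of KB-3-1 over-expressing P-gp; assay medium lacked colchicine. 72 h drug exposure at 37 degree C, CellTiter-Glo.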
On to `C=C1C(O)C(OC(=O)c2ccccc2)C2C(C)(C(=O)O)CCCC2(C)C1CC/C(C)=C\CO` (stereo not given), for which the Potency result is “inactive”.

For `COc1cc(Cc2cnc(N)nc2N)c(C(C)C)cc1OC`, the Potency result is “inactive”.

For the molecule `CC1(C)CC[C@]2(C(=O)O[C@@H]3O[C@H](CO)[C@@H](O)[C@H](O)[C@H]3O)CC[C@]3(C)C(=CCC4[C@@]5(C)CC[C@H](O[C@@H]6O[C@H](C(=O)O)[C@@H](O[C@@H]7O[C@H](CO)[C@@H](O)[C@H](O)[C@H]7O)[C@H](O)[C@H]6O[C@@H]6O[C@H](CO)[C@@H](O)[C@H](O)[C@H]6O)C(C)(C)C5CC[C@]43C)C2C1` (stereo not given in full), the outcome was “inactive [at 9.29 µM]”.

With `OC[C@@]1(O)CO[C@H](OC[C@H]2O[C@@H](OCCc3ccccc3)[C@H](O)[C@@H](O)[C@@H]2O)[C@@H]1O`, the Potency result is “inactive”.

Take `COc1ccc(OC2OC(CO[C@@H]3O[C@@H](C)[C@H](O)[C@@H](O)[C@H]3O)C(O)C(O)C2O)cc1OC` (stereo not given in full): the Potency result is “inactive”.

Take `O=C(O)c1ccc(NC(=O)[C@H](CC2CCCC2)n2cnc(C(F)(F)F)c2)nc1`: the Potency entry is “inactive”.

Consider `CCCO[C@@H]1O[C@H](CO)[C@@H](O)[C@H](O)[C@H]1O[C@@H]1OC[C@@H](O)[C@H](O)[C@H]1O`, for which the Potency entry was “inactive”.

Turning to `C[C@@H]1[C@H](O)[C@@H]2OC(=O)C3=C2[C@H](CCC3)[C@@]12C[C@@H](c1ccoc1)OC2=O`, the Potency result was “inactive”.

With `CC1=C2C(=O)C=C(CO)C2C2OC(=O)C(CS(=O)(=O)O)C2C(OC(=O)Cc2ccc(O)cc2)C1` (stereo not given), the Potency entry was “inactive”.

In the case of `C[C@@H]1O[C@@H](O[C@H]2[C@@H]3C=CO[C@@H](O[C@@H]4O[C@H](CO)[C@@H](O)[C@H](O)[C@H]4O)[C@@H]3[C@@]3(CO)O[C@@H]23)[C@H](O)[C@H](OC(=O)/C=C/c2ccc(O)cc2)[C@H]1OC(=O)/C=C/c1ccc(O)cc1`, the Potency result was “inactive”.

Consider `CCC(C)C(=O)OC[C@H]1O[C@H](O[C@H]2O[C@H](CO)[C@@H](O)[C@H](O)[C@H]2O)[C@H](O)[C@@H](O)[C@@H]1O` (stereo not given in full), for which the Potency result is “inactive”.

In the case of `C=C(COC(=O)C(C)C)C1Oc2cc(C(C)=O)ccc2C1OC(=O)C(C)C` (stereo not given), the Potency result is “inactive”.

With `CO[C@@H]1[C@]2(O)C(=O)N3/C=C\C(C)(C)c4[nH]c5ccccc5c4/C=C\3C(=O)N2[C@]23[C@H](CO)C(C)(C)N2c2ccccc2[C@]13O`, the Potency entry was “inactive”.

For `C/C=C1/[C@H](O[C@@H]2O[C@H](CO)[C@@H](O)[C@H](O)[C@H]2O)OC=C2C(=O)O[C@@H]3C[C@@H](C(C)CO)[C@H](COC(=O)C[C@H]21)[C@H]3C` (stereo not given in full), the Potency entry was “inactive”.

Consider `Oc1ccccc1-c1cc(-c2ccccc2F)[nH]n1`, for which the Potency result was “inactive”.

Consider `C=CC(C)(O)CC/C=C(\C)COC1O[C@H](CO)[C@@H](O)[C@H](O)[C@H]1O` (stereo not given in full), for which the Potency result was “inactive”.

For the molecule `CC1C2=CC(=O)OC2(O)CC2C1C(O)CC1C(C)(CO)CCCC21C` (stereo not given), the Potency entry is “inactive”.

For the molecule `CC(C)c1cc2c(c(O)c1O)[C@@]13CCCC(C)(C)C1[C@@H](O)[C@@H]2OC3=O` (stereo not given in full), the Potency entry is “inactive”.

As for `O=C(N[C@H](Cc1ccccc1)C(=O)O)c1sc2cc(F)ccc2c1Cl`, the Potency entry is “inactive”.

As to `CCCSc1nc(NC2CC2c2ccc(F)c(F)c2)c2nnn(C3CC(OCCO)C(O)C3O)c2n1` (stereo not given), the Potency result was “inactive”.

As for `CC1=C[C@@H]2[C@H]3[C@@H]4O[C@@](C)(CC[C@H]4O)[C@H]3CC(=O)[C@]23C(=O)N[C@@H](CC(C)C)[C@@H]3[C@@H]1C`, the Potency result was “inactive”.

As for `COC(=O)C1=CO[C@@H](O[C@@H]2O[C@H](CO)[C@@H](O)[C@H](O)[C@H]2O)[C@H]2[C@@H]1[C@H](O)[C@H](O)[C@]2(C)O`, the Potency result was “inactive”.

As for `COc1cc(C(C)=O)ccc1O[C@@H]1O[C@H](CO)[C@@H](O)[C@H](O)[C@H]1O`, the Potency result is “inactive”.

In the case of `COc1c(O)cc2c(c1O)C(=O)O[C@H](C)[C@H]2O`, the Potency result was “inactive”.

Consider `CC1=C2C[C@@]3(C)C(CCC[C@@H]3C)C(O)C2(O)OC1=O` (stereo not given in full), for which the Potency result was “inactive”.

As to `CC1=C[C@H]2[C@@H](CC1=O)[C@H](C)C[C@H](O)[C@H]2C(C)C`, the Potency result was “inactive”.

With `CC[C@H](NC(=O)c1c(O)c(-c2ccccc2)nc2ccccc12)c1ccccc1`, the Potency result is “inactive”.

In the case of `COC(=O)C1=COC(O[C@@H]2O[C@H](CO)[C@@H](O)[C@H](O)[C@H]2O)C2C(C)C(=O)CC12` (stereo not given in full), the Potency result was “inactive”.

`CNC(=O)c1ccc2c(c1)CCO[C@H]2CCN1CCN(c2ccc(C(N)=O)cc2)CC1`: the Potency entry was “inactive”.

For `CC1=CC(=O)CC(C)(C)C1CO[C@@H]1O[C@H](CO)[C@@H](O)[C@H](O)[C@H]1O` (stereo not given in full), the Potency entry is “inactive”.

As for `C[C@]1(OC(=O)/C=C/c2ccc(O)cc2)C[C@@H](O)[C@]2(O)C=CO[C@@H](O[C@@H]3O[C@H](CO)[C@@H](O)[C@H](O)[C@H]3O)C12` (stereo not given in full), the Potency entry is “inactive”.

On to `CCN(CCN(C)C)C(=O)CNCc1cc(C(N)=O)ccn1`, for which the Potency entry is “inactive”.

Take `CC1=CCC[C@@H]2[C@](CCc3ccoc3)(C(=O)O)[C@H](C)CC[C@@]12C`: the Potency result is “inactive”.

As for `CC(=O)O[C@@H]1[C@H](OC(C)=O)C[C@@]2(C)C(CC[C@@H](C)[C@]23Cc2c(O)cc4c(c2O3)CN([C@@H](CCC(=O)O)C(=O)O)C4=O)C1(C)C` (stereo not given in full), the Potency entry was “inactive”.

Turning to `CC(O)/C=C/C1(O)C(C)C(O)C(O[C@@H]2O[C@H](CO)[C@@H](O)[C@H](O)[C@H]2O)CC1(C)C` (stereo not given in full), the Potency entry is “inactive”.

For the molecule `Cc1nc(-c2cccnc2)sc1C(=O)Nc1ccccc1-c1cn2c(CN3CCOCC3)csc2n1`, the Potency result was “inactive”.

As to `CC1(C)CC[C@]2(C(=O)O[C@@H]3O[C@H](CO)[C@@H](O)[C@H](O)[C@H]3O)CC[C@]3(C)C(=CCC4[C@@]5(C)C[C@H](O)[C@H](O[C@@H]6O[C@H](C(=O)O)[C@@H](O)[C@H](O)[C@H]6O)[C@@](C)(CO)C5CC[C@]43C)C2C1` (stereo not given in full), the activity change, negative = cytotoxicity is -7.52% [at 9.29 µM] (inactive).

In the case of `C=C(C(=O)O)[C@@H]1CC[C@@]2(C)CCC[C@@](C)(O)[C@@H]2C1`, the Potency result was “inactive”.

Consider `CCOC(=O)C(CCc1ccccc1)NC(C)C(=O)N1Cc2ccccc2CC1C(=O)O` (stereo not given), for which the Potency entry was “inactive”.

Regarding `O=C(O)CC/C=C\C[C@H]1CO[C@@H](c2ccccc2Cl)O[C@H]1c1ccccc1O`, the Potency result is “inactive”.
